Source: PubChem BioAssay (National Center for Advancing Translational Sciences (NCATS))
KB-3-1 cytotox: kills parental KB-3-1 adenocarcinoma cells; KB-3-1 viability, CellTiter-Glo ATP luminescence, 72 h; Potency, µM (doses to about 46.1 µM), hits mostly cytotoxic; 1.4% of 400,000 active; AID 1347075; note: % is set by controls: 0 for no effect and ±100 for the full control effect; nearly all actives have a fitted effect of over 60% in size
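Parental KB-3-1 adenocarcinoma cells in phenol-red-free DMEM with 10% FBS were pin-treated with compounds at several concentrations, incubated 72 h at 37 °C, and viability read by CellTiter-Glo luminescence; concentration-effect curves were fitted after normalization.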
KB-V1 cytotox: KB-V1 MDR subline cytotoxicity; KB-V1 MDR cells viability, CellTiter-Glo, 72 h; Potency, µM (titrated, usually from 46.1 µM), actives largely listed as cytotoxic; 3.4% of 400,000 active; AID 1347076; note: % is set by controls: 0 for no effect and ±100 for the full control effect; nearly all actives have a fitted effect of over 60% in size
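Potencies derive from concentration-effect curves fitted to normalized luminescence (CellTiter-Glo) of KB-V1 cells treated for 72 h at 37 degrees C in phenol-red-free DMEM containing 10% FBS.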
MCF10A rerep: induces DNA re-replication in MCF 10a normal breast cells; MCF 10A DNA re-replication, Hoechst nuclear intensity, 48 h; Potency, µM (series often up to 46.1 µM), without a hit: at the highest dose activity, positive = re-replication, most hits filed as activators; AID 624296; 2.9% of 350,000 active; note: % of control where 0% means no effect; nearly all actives have a fitted effect of over 50% in size
PINK1 expr mod: PINK1 expression modulation; Potency, µM (top dose mostly 76.6 µM), for inactives: at the top dose activation (PINK1 increase), hits mostly activators; 0.2% of 410,000 active; AID 624263; PINK1 immunofluorescence, high-content cytometry, 24 h; active = well fitted activation curve with a large enough effect; inconclusive = small, poorly fitted or top-dose-only effect; cell line not stated here; note: % of control where 0% means no effect; nearly all actives have a fitted effect of over 65% in size
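Compound titrations (5 concentrations, 24 h) on a stable cell line; DMSO and CCCP controls. Endpoint: fixed-cell PINK1 immunofluorescence with mitochondrial, cell and nuclear markers, scanned by microplate cytometer.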
SW480 rerep: DNA re-replication induction in SW480 cells | SW480 DNA re-replication, Hoechst DNA content imaging, 48 h | 1.8% of 340,000 active | Potency, µM (top dose mostly 46.1 µM), without a hit: at the highest dose re-replication activation, hits mostly activators; note: % of control where 0% means no effect; nearly all actives have a fitted effect of over 55% in size
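DNA re-replication was detected as more nuclei of elevated Hoechst intensity after 48 hr exposure to compound (23 nL pinned per well of 250 cells).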
An asterisk follows results filed as active; i = inactive; ? = inconclusive; / = not tested or not shown; [ ] = dose if it differs, or a comment. Shown are actives, neighbours in structure and some others; about 6.7% of the full set was active somewhere. Unless noted, calls come from the whole dose curve; as a rule, active = well fitted curve in the direction sought with a large enough effect; inconclusive = small, poorly fitted or top-dose-only effect, or another doubt; inactive = no such curve, though single readings can be large; an effect the other way counts as inactive or inconclusive. Potency is the fitted concentration of half-maximal effect.

SMILES	KB-3-1 cytotox	KB-V1 cytotox	MCF10A rerep	PINK1 expr mod	SW480 rerep
CC1=C(C(=O)OC2CCCCCCC2)C(c2cc3c(cc2Br)OCO3)CC(=O)N1 (stereo not drawn)	?	i	5.8µM*	0%	?
COc1ccc(CN(C)c2ccc(S(=O)(=O)N3CCN(C)CC3)cc2[N+](=O)[O-])cc1OC	?	?	12%	1%	-10%
CCc1ccc(C(=O)c2oc3nc(C)cc(C)c3c2N)cc1	i	2.6µM*	7.3µM*	8%[38.3 µM]	16µM*
Nc1nc(COC(=O)c2ccc3c(c2)OCCO3)nc(Nc2ccccc2)n1	i	21µM*	12%	-1%	-2%
O=c1c2cc(F)ccc2sn1-c1ccccc1	?	i	?	5%	?
Cc1cc(=O)[nH]c(SCc2ccccc2)n1	i	i	0%	1%	9%
COc1ccc2c(c1)NC(C)(C)C=C2C	i	i	27%	13%	?
O=C(NNC1=Nc2cccc3cccc1c23)c1ccc(Br)cc1	?	i	15µM*	19%	18µM*
O=S(=O)(NCc1ccccc1)c1ccccc1NCCc1ccccc1	i	i	8%	4%	-61%
O=C(Cn1c(=O)n(Cc2ccc3c(c2)OCO3)c(=O)c2oc3ccccc3c21)Nc1ccccc1F	/	/	/	-1%	/
O=C1[C@H]2[C@@H](C(=O)N1c1cc(Cl)cc(Cl)c1)[C@]1(C(=O)Nc3ccccc31)N1CCC[C@@H]21	i	15µM*	29%	3%[38.3 µM]	-3%
Nc1cccnc1S(=O)(=O)c1cccc(C(F)(F)F)c1	i	i	-2%	0%	2.9µM*
COc1cc(C)ccc1S(=O)(=O)NC(=O)C1(C)CCN1C(=O)Cc1ccc(Cl)cc1Cl (stereo not drawn)	i	i	/	1%	/
O=C(CCc1ccccc1)NC(=S)Nc1cccc(C(=O)O)c1	i	i	-1%	-1%	-2%
Cc1cc(C(=O)Nc2ccccc2-c2nc(CNC(=O)c3sc(C)nc3C)c(C)o2)c(C)o1	/	/	/	0%	/
N#Cc1c(N)nc(N)nc1Nc1ccc(Br)cc1	?	13µM*	4%	-1%	3%
COc1ccc(S(=O)(=O)NCC2CCCN(Cc3cccnc3)C2)cc1 (stereo not drawn)	i	i	1µM*	0%	-15%
COc1cc(C(=O)Nc2ccc(C)c(S(=O)(=O)N(C)C)c2)ccc1OCC(=O)N1CCOCC1	i	i	-1%	3%	-5%
Cc1cc(=O)[nH]c(N=N/C(=N/Nc2ccc(O)cc2)c2ccccc2)n1	?	i	?	-1%	-2%[9.22 µM]
N#C/C(=C(/O)COc1ccc(Cl)cc1)c1nc2ccccc2s1	?	13µM*	16µM*	?	0%
Cn1c(=O)n(CCc2ccccc2)c(=O)c2c1nc1n2CCCN1CCc1ccccc1	i	23µM*	21µM*	-4%	?
CCC(=O)N1CCc2cc(S(=O)(=O)N(CC)c3cccc(C)c3)ccc21	i	i	18%	2%	-8%
COc1ccccc1N(C)S(=O)(=O)c1ccc(Cl)c(C(=O)NNC(=O)c2ccccc2O)c1	?	i	12%	0%	3%
Cc1cccc(C)c1NC(=O)CN1CCN(C(=O)CNC(=O)c2ccc(-c3ccccc3)cc2)CC1	?	18µM*	/	4%	/
CCCCNC1C(CC)C(CCC)C(C#N)(C#N)C1(C#N)C#N (stereo not drawn)	?	?	21µM*	0%	?
SMILES	KB-3-1 cytotox	KB-V1 cytotox	MCF10A rerep	PINK1 expr mod	SW480 rerep
CCOC(=O)N1CCC(NC(=O)CCc2c(C)nc3c(c(C)nn3C(C)(C)C)c2C)CC1	?	3.7µM*	4%	1%[38.3 µM]	8%
COc1ccc(-n2c(N)c(C(=O)NCC3CCCO3)c3nc4ccccc4nc32)c(OC)c1 (stereo not drawn)	i	i	?	?	?
Cc1ccc(/C=C2\SC(=S)N(CCC(=O)N3CCCCC3)C2=O)cc1	?	i	1%	2%	-4%
CCCCCCCn1c(=O)c(C(=O)OC)c(N)c2ccccc21	i	15µM*	0%	4%	0%
CCOC(=O)c1nc(NCCc2ccccc2)sc1C	i	i	2.1µM*	5%	6%
COc1ccc(Nc2c(-c3ccc(C)o3)nc3cc(C)ccn23)cc1	23µM*	i	/	1%	/
CCN(CC)CCN1C(=O)C2C(C(=O)Nc3cccc(SC)c3)C3C=CC2(O3)C1C(=O)NC1CCCC(C)C1C (stereo not drawn)	i	?	12%	3%	18µM*
COc1ccc(-c2sc3cc4c(cc3c2C#CC2(O)CCCCC2)OCO4)cc1	i	i	23µM*	17%	-2%
COc1ccc(NC(=O)COc2ccccc2Cl)cc1S(=O)(=O)N1CCCCC1	i	i	2%	6%	?
CCc1ccc(NC(=O)Cn2nnc(C(=O)NCc3cccs3)c2N)cc1	i	i	-1%	-1%	-1%
CCCN(CCC)c1ccc(/C=C/c2sc3ccccc3[n+]2CCCCI)cc1	i	i	/	14µM*	/
COc1ccc(-n2c(=O)c(-c3cccs3)nc3cnc(N4CCN(C)CC4)nc32)cc1	/	/	/	-1%	/
Cc1cccc(-c2cnc(C)nc2C2CCCN(C(=O)c3cccc(Cn4cccn4)c3)C2)c1 (stereo not drawn)	/	/	/	1%	/
O=C(CNC(=O)c1ccccc1Cl)N/N=C/c1ccc([N+](=O)[O-])s1	2.6µM*	?	-3%	?	?
COc1ccccc1CNc1ncncc1-c1ccccc1C(F)(F)F	/	/	/	0%	/
CCNC(=O)NC(=O)CSc1nc2ccccc2n1CC(C)C	i	2.9µM*	5%	3%	-3%
c1ccc2ncccc2c1	?	i	14%	3%	-3%
Cc1cccc(/C=C(\c2nc3ccccc3[nH]2)S(=O)(=O)c2ccccc2)c1	4.1µM*	18µM*	5.8µM*	-2%	?
Nc1c(C(=O)NCc2ccc(F)cc2)c2nc3ccccc3nc2n1CCCN1CCOCC1	?	?	?	-3%	3.7µM*
C=CCNC(=S)N/N=C/c1ccc(-c2ccc(Cl)cc2Cl)o1	i	i	13µM*	5%	16µM*
CC[C@@H]1C(c2cccc(Cl)c2)=NN(c2ccc(Br)cc2)[C@H]1C(=O)N1CCOC1=O	i	i	1.3µM*	12%	10µM*
CCOC(=O)[C@]12CCC=C1N(Cc1cccc3ccccc13)C(=O)[C@H](CC(=O)NCCC(C)C)C2	?	16µM*	/	3%	/
CCCSc1ccc2nc(-c3ccccc3)cn2c1	18µM*	21µM*	?	3%	/
O=C(Nc1ncc(Cc2ccccc2)s1)c1cccs1	?	?	?	0%	1%
CN(C)c1ccc(-c2nn3c(-c4cc(-c5ccccc5)n[nH]4)nnc3s2)cc1	?	i	/	2%	/
CCN1/C(=C\C(=S)Nc2ccccc2)Sc2ccccc21	?	i	7%	?	2%
